Assay outcomes from PubChem.
GRIN3A LBD mod – modulators (binders) of human NR3A ligand-binding domain; NR3A LBD differential scanning fluorimetry, Tm shift; 0% = protein alone, 100% = glycine-bound protein; Tm shift relative to glycine control, % at 25 µM; 2.5% of 340,000 active;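 active = melting temperature shift of at least 10% of the positive control shift, at one fixed dose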
ADAM17 inh – inhibits human ADAM17 | P78536 | recombinant ADAM17, EDANS/DABCYL FRET peptide cleavage | inhibition, % at 6.95 µM | 0.83% of 370,000 active | AID 720648;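 active = inhibition above the mean of compounds lying between control limits plus 3 SD, set per campaign, cut at about 8.5% in these data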;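 also: 0% = DMSO-only wells as the low control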
FAS TE block – blocks the thioesterase domain of human fatty acid synthase | 0.67% of 360,000 active | AID 602261 | P49327 | recombinant FAS-TE, OMFH fluorogenic substrate, fluorescence endpoint | inhibition, % at 15 µM;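 active = compounds whose normalised, plate-corrected inhibition of enzyme fluorescence in the single-dose primary screen is 50% or more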;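 also: 0% = DMSO with enzyme and 100% = substrate without enzyme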
ADAM10 inh – ADAM10 inhibition, QFRET primary screen; O14672; recombinant ADAM10, EDANS/DABCYL FRET peptide cleavage, 3 h; inhibition, % at 7 µM; AID 720582; 0.62% of 370,000 active;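 active = inhibition above a per-campaign cutoff equal to the mean of compounds falling between control-based bounds plus 3 SD, cut at about 20% in these data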;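 also: 0% = DMSO wells while the 100% control is not disclosed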
proKLK7 act – activates the human kallikrein-7 zymogen; purified proKLK7, EDANS-DABCYL substrate fluorescence; 100% is mature enzyme control, 0% vehicle; 0.9% of 370,000 active; P49862; AID 652039; activation, % at 7 µM;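 active = activation above the mean of all tested compounds plus 3 SD, computed per campaign excluding outliers beyond control limits, cut at about 13% in these data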
* marks the source's active call; other numbers are inactive results. Shown are actives, neighbours in structure and some others; about 4.6% of the full set was active somewhere.

What do the screens show for `CC1=NOC(=O)/C1=C/c1ccc(O)c(Cl)c1`?
GRIN3A LBD mod: 20.4*; ADAM17 inh: 5.0; FAS TE block: -2.9; ADAM10 inh: -0.9; proKLK7 act: -0.7

What do the screens show for `O=S1(=O)CCC(N(N=Cc2ccco2)c2ccccc2)C1` (stereo unspecified)?
ADAM17 inh: 2.6; ADAM10 inh: 5.5; proKLK7 act: 0.9

What do the screens show for `COc1ccc(S(=O)(=O)c2nnn(-c3cccc(Cl)c3)c2N)cc1`?
GRIN3A LBD mod: 18.6*; ADAM17 inh: 5.3; FAS TE block: 9.5; ADAM10 inh: 16.2; proKLK7 act: -0.5

What do the screens show for `S=c1[nH]nc(-c2cc(-c3ccccc3)n[nH]2)n1/N=C/c1cccc2ccccc12`?
ADAM17 inh: 0.4; ADAM10 inh: -2.2; proKLK7 act: -0.6

How did O=C(Cc1ccc(S(=O)(=O)N2CCOCC2)s1)N1CCN(S(=O)(=O)c2cccc([N+](=O)[O-])c2)CC1 do in these assays?
GRIN3A LBD mod: -0.6; ADAM17 inh: 0.0; FAS TE block: 37.4; ADAM10 inh: 2.6; proKLK7 act: -0.4

How did CC(C)C[C@@]12C(=O)N(c3cccc(Cl)c3)C(=O)N1[C@H](c1ccc(F)cc1)[C@@H]1C(=O)N(C3CCCCC3)C(=O)[C@@H]12 do in these assays?
GRIN3A LBD mod: -6.1; ADAM17 inh: -2.5; FAS TE block: 84.0*; ADAM10 inh: 4.1; proKLK7 act: -0.1

How did CN(C)S(=O)(=O)c1cccc(NC(=O)COC(=O)c2cccn2C)c1 do in these assays?
GRIN3A LBD mod: 0.4; ADAM17 inh: -6.9; FAS TE block: -4.4; ADAM10 inh: -4.1; proKLK7 act: -0.6

What do the screens show for `c1ccc(Cn2ccc3ccc(-c4ccc5ccn(Cc6cccc(Oc7ccccc7)c6)c5c4)cc32)cc1`?
ADAM17 inh: -15.6; ADAM10 inh: -26.5; proKLK7 act: -1.3

What do the screens show for `O=S(=O)(N[C@@H]1CCCC[C@H]1N1CCOCC1)c1ccc(Cl)cc1`?
ADAM17 inh: -3.4; ADAM10 inh: 1.1

Results for CCc1ccccc1-c1cc(C(=O)OC)c2n(c1=O)CCC2 ?
ADAM17 inh: -0.9; ADAM10 inh: -2.9; proKLK7 act: -0.3

How did COc1ccc(NC(C)C(=O)Nc2ccc(C#N)cc2)cc1Cl (stereo unspecified) do in these assays?
GRIN3A LBD mod: -7.5; ADAM17 inh: -3.8; FAS TE block: 5.1; ADAM10 inh: 6.8; proKLK7 act: 0.4

What do the screens show for `COc1ccccc1CC(=O)N1CCC(n2nccc2NC(=O)C2CCOC2)CC1` (stereo unspecified)?
GRIN3A LBD mod: 10.2*; ADAM17 inh: -2.1; FAS TE block: -2.6; ADAM10 inh: 3.9; proKLK7 act: -0.4

What do the screens show for `O=C(OCc1csc(-c2ccccc2)n1)c1ccc(O)cc1`?
GRIN3A LBD mod: 20.5*; ADAM17 inh: -1.1; FAS TE block: 2.7; ADAM10 inh: -5.2; proKLK7 act: -0.1

Results for Cc1nn(-c2ccccc2)c(C)c1/C=N/NC(=O)CSc1nnc(SCc2ccccc2Cl)s1 ?
GRIN3A LBD mod: 11.1*; ADAM17 inh: 2.9; FAS TE block: 10.7; ADAM10 inh: 3.5; proKLK7 act: 0.3

How did CCCCN(CCCC)C(=O)CSc1nnc2n(C)c(=O)c3c4c(sc3n12)CCCC4 do in these assays?
GRIN3A LBD mod: -1.8; ADAM17 inh: -1.9; FAS TE block: 17.5; ADAM10 inh: 4.7; proKLK7 act: 0.0

How did Cc1cc(C)cc(N(CC(=O)N2CCc3ccccc32)S(=O)(=O)c2c(C)noc2C)c1 do in these assays?
GRIN3A LBD mod: -1.2; ADAM17 inh: -2.1; FAS TE block: 35.5; ADAM10 inh: -10.7; proKLK7 act: 0.6

Results for Cc1csc(N(C(=O)c2ccc(S(=O)(=O)N(C)C)cc2)c2ccccc2)n1 ?
GRIN3A LBD mod: -1.3; ADAM17 inh: -2.6; FAS TE block: -3.8; ADAM10 inh: 2.6; proKLK7 act: 0.7

Results for O=C(CCc1ccccc1-c1ccccc1CCNC(=O)c1cccc(F)c1)NCc1ccccc1 ?
ADAM17 inh: -9.7; ADAM10 inh: -63.9; proKLK7 act: 0.1

What do the screens show for `Cc1ccc(NC(=O)CSc2nnc(NC(=O)c3ccc(S(=O)(=O)N4CCOCC4)cc3)s2)cc1`?
GRIN3A LBD mod: 28.2*; ADAM17 inh: -1.3; FAS TE block: -16.4; ADAM10 inh: 5.4; proKLK7 act: 0.5

Results for CCc1ccc(NC(=O)c2ccc3nc(N)sc3c2)cc1 ?
GRIN3A LBD mod: 15.8*; ADAM17 inh: -1.4; FAS TE block: 6.3; ADAM10 inh: 6.7; proKLK7 act: 0.1
